Bioassay records from PubChem.
Sampled rows, rich in hits. Any-hit rate of the full collection: about 2.8%.
PTAP-TSG101 blk = blocks PTAP binding to human TSG101, validation | AID 1347069 | Q99816 | Fluorescence polarization, FITC-PTAP peptide/Tsg101, 20 min | Potency, µM (top dose mostly 115 µM), most hits filed as inhibitors | 44,000 tested, under 10 active; further: potency means the concentration at half of the fitted maximal effect; 0% is about no effect
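qHTS FP binding, 20 min r.t.: 10 uM Tsg101 domain + 50 nM FITC-PTAP peptide, pH 7.5 HEPES buffer with TCEP and EDTA.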
GPR32 ag = agonists of human resolvin D1 receptor DRV1 (GPR32) | O75388 | CHO-K1 GPR32 beta-arrestin PathHunter luminescence, 90 min; zero percent set by DMSO-only wells | activation, % at 76.9 µM | 48,000 tested, 2.5% active | AID 1346428;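 active means activation of at least 60% and not above a set upper limit, about 1 call in 100 departs from these limits; inconclusive means activation of 40% to 60%, or above that upper limit; inactive means activation under 40%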; further: 0% is about no effect
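Cells are plated overnight, treated with compounds in DMSO for 90 minutes at 37 °C, and developed with PathHunter detection reagent for 1 hour before luminescence is read; signal reflects beta-arrestin binding to GPR32 in engineered CHO-K1 cells.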
FH mod = Identification of activators of human fumarate hydratase by quantitative high-throughput screening; 54,000 tested, 0.22% active; AID 1347055, 2019; FH coupled MDH/diaphorase resazurin fluorescence, 15 min; Potency, µM (doses to about 79.9 µM), for inactives: at the top dose activity change, negative = inhibition, actives largely listed as inhibitors; further: potency means the concentration at half of the fitted maximal effect; on the % scale 0 is the no-effect control and ±100 the full control effect; the screen sought activators but most active calls are inhibition curves; nearly all actives have a fitted effect of over 45% in size
GALC G270D act = raises human GALC G270D mutant activity in cells. P54803. 145M-Twi-hGALC-G270D cells (Twitcher mouse brain line with human GALC G270D), HMU-beta-Gal fluorescence, 48 h. Potency, µM (highest dose often 57.5 µM), most hits filed as activators. 45,000 tested, 0.1% active. AID 1159614; further: potency means the concentration at half of the fitted maximal effect; 0% is about no effect; nearly all actives have a fitted effect of over 65% in size
Target sequence (P54803 whole entry G286D): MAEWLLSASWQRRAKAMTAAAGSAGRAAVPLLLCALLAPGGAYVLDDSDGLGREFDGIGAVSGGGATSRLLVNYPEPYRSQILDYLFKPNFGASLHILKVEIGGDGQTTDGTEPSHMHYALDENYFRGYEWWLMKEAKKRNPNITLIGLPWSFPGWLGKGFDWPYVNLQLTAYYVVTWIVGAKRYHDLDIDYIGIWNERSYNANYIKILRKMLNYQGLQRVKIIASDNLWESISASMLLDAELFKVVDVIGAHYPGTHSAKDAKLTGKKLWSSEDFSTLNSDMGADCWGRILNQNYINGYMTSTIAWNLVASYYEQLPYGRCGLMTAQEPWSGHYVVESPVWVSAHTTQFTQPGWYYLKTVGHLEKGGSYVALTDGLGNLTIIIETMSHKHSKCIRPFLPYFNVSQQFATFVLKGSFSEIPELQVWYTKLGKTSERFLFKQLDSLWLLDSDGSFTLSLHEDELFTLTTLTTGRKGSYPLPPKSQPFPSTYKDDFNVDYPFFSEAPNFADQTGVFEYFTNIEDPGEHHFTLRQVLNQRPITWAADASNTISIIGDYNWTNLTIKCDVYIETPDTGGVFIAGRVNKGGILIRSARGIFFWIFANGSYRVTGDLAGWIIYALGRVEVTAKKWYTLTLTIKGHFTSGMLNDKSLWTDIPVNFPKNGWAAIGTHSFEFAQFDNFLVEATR
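Mutant human GALC (G270D), stably expressed in a Twitcher mouse brain cell line lacking endogenous GALC, is measured in live-treated cells via 6-hexadecanoylamino-4-methylumbelliferyl-β-galactoside hydrolysis (0.1 mM final, pH 5.2) with fluorescent detection.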
B2AR arrestin ag = beta-arrestin recruitment by human beta2-adrenergic receptor ligands; 44,000 tested, under 10 active; AID 1347077; Potency, µM (highest dose often 46.1 µM), usual class: activators; P07550; HTLA Tango cells, beta-arrestin recruitment, luciferase luminescence, 18 h;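 further: potency means the concentration at half of the fitted maximal effect; 0% = DMSO and full agonism = EC100 isoproterenol or metaproterenol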
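Luminescence read-out: arrestin recruitment to recombinant beta2-AR releases tTA, inducing luciferase. Cells exposed 18 hr at 37 degrees C to up to 46 microM compound; %Activity from corrected signal, concentration-response curves classified by r2, magnitude and efficacy.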
GALK inhibitor = inhibits human galactokinase; P51570; recombinant GALK, Kinase-Glo ATP luminescence, 1 h; Potency, µM (series often up to 57.5 µM), inactives show at the highest dose activity, negative = inhibition, usual class: inhibitors; 44,000 tested, under 10 active;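 further: plate controls were full GALK reaction for no effect and reaction lacking GALK for full effect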
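5 nM GALK; 35 uM ATP; 100 uM D-galactose; 20 mM HEPES pH 8.0, 5 mM MgCl2, 60 mM NaCl, 1 mM DTT, 0.01% BSA; 1 h RT; Kinase-Glo Plus luminescence.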
* hit, by the source's call; [ ] = dose if it differs, or a comment. Unless noted, the call rests on the fitted dose curve; in most records, active means well fitted curve in the direction sought with a large enough effect; inconclusive means small, poorly fitted or top-dose-only effect, or another doubt; inactive means no such curve, though single readings can be large; an effect the other way counts as inactive or inconclusive.

`c1ccc2c(c1)CCc1ccccc1N2` gave GPR32 ag 118.8*, FH mod inconclusive and GALC G270D act inactive.
For C=C1CCCC2(C)CCC(C(C)(C)OC3OC(C)C(O)C(O)C3OC(=O)/C(C)=C\C)CC12 (centres undefined) the results were FH mod -12.4%[53.3 µM].
`C=CC(=O)N1CCN(C(=O)CNc2cc(I)c(Cl)cc2O)CC1` gave FH mod -6.8%.
Cc1cc(C)c2c(CC(=O)Nc3nnc(C(C)C)s3)coc2c1 was read as PTAP-TSG101 blk inactive, GPR32 ag 65.2*, FH mod -5.0%, GALC G270D act inactive, B2AR arrestin ag inactive and GALK inhibitor 0.8%.
`COc1ccc(CC(=O)NCC(c2cccs2)S(=O)(=O)c2ccc(F)cc2)cc1` (centres undefined) gave PTAP-TSG101 blk inactive, GPR32 ag 14.3, FH mod -36.5%, GALC G270D act inactive, B2AR arrestin ag inactive and GALK inhibitor 0.1%.
For C[C@@H]1[C@H]2[C@H](O[C@@H]3O[C@H](CO)[C@@H](O)[C@H](O)[C@H]3O)OC=C(C(=O)O)[C@H]2C[C@@H]1O the results were FH mod -8.5%[53.3 µM].
`O=S(=O)(Nc1ccccn1)c1ccc(N=Cc2c(O)[nH]c3ccc4ncsc4c23)cc1` gave FH mod -1.7%[13.5 µM].
For Nc1nc2c(cnn2CCCc2ccc(O)cc2)c2nc(-c3ccco3)nn12 the results were FH mod 3.2%.
For CCCCCn1c(=O)[nH]c2cc(C(=O)N3CCN(c4cccc(C(F)(F)F)c4)CC3)ccc2c1=O the results were PTAP-TSG101 blk inactive, GPR32 ag 60.8*, FH mod -4.3%, GALC G270D act inactive, B2AR arrestin ag inactive and GALK inhibitor 0.7%.
Screening Cc1ccc2ccc3cc(C(=O)N4CCN(c5ccccc5F)CC4)nc3c2[nH]1 returned PTAP-TSG101 blk inactive, GPR32 ag -1.0, FH mod -9.2%, GALC G270D act inactive, B2AR arrestin ag inactive and GALK inhibitor -4.4%.
O=c1cc(-c2ccccc2)oc2ccccc12 was read as GPR32 ag 62.3*, FH mod -15.4% and GALC G270D act inactive.
For CC(C)S(=O)(=O)Nc1ccc(F)c(C(=O)c2c[nH]c3ncc(-c4cccnc4)cc23)c1F the results were FH mod -5.8%.
`COc1ccc(CCNC(=O)C(=O)NCC(c2cccs2)S(=O)(=O)c2ccc(F)cc2)cc1` (centres undefined) gave PTAP-TSG101 blk inactive, GPR32 ag 85.1*, FH mod -15.7%, GALC G270D act inactive, B2AR arrestin ag inactive and GALK inhibitor -7.8%.
CCC(CC)C(=O)Nc1cccc(-c2cn3cccnc3n2)c1 was read as PTAP-TSG101 blk inactive, GPR32 ag 28.2, FH mod 1.0%, GALC G270D act inactive, B2AR arrestin ag inactive and GALK inhibitor 0.4%.
`Fc1ccc2c(CCNCc3cccc(OCC(F)(F)C(F)F)c3)c[nH]c2c1` gave FH mod -1.0%.
For O=C(Cn1c(SCC(=O)Nc2ccc(F)cc2)nc2ccccc21)NCc1ccc(F)cc1 the results were PTAP-TSG101 blk inactive, GPR32 ag inconclusive, FH mod 0.9%, GALC G270D act inactive, B2AR arrestin ag inactive and GALK inhibitor -4.5%.
